These results are taken from PubChem BioAssay AID504660 (National Center for Advancing Translational Sciences (NCATS), 2011).

In all, about 360,000 compounds went through this assay and about 3,700 (1%) were called active. Rule as the data show it: active = activation above about 30%; inactive = the rest. The full list was thinned out, with actives kept by preference.

Sequence of D(1A) dopamine receptor (Homo sapiens) (P21728 whole entry, looked up): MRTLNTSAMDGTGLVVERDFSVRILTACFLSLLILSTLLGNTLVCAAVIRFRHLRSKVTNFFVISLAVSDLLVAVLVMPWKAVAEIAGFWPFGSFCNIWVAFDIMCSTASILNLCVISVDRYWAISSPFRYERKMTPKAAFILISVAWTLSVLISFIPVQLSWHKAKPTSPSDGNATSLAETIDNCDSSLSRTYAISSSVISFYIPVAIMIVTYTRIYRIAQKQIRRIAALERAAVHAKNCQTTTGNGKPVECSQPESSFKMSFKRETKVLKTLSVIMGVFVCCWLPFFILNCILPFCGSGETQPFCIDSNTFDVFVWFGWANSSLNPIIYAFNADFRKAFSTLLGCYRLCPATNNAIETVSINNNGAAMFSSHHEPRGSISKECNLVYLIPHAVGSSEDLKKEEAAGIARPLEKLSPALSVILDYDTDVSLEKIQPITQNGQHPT

This assay concerns the target D(1A) dopamine receptor (Homo sapiens) (UniProt P21728). Briefly: Allosteric Agonists of the Human D1 Dopamine Receptor: qHTS. Also: 0% is about no effect. The note with it: HEK293 T-REx D1 cells, calcium flux, agonist mode; at 2 µM; active compounds read high. The gist of the method: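 Agonism was scored from calcium flux recorded over 180 s (1 read/s) after pintool compound addition, following a 10-cycle baseline. Cells were inducible force-coupled HEK293 TREx D1, plated overnight at 30 C and loaded with no-wash calcium dye.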
With `C=CCSc1nsc(NC(=O)Nc2cccc(C(C)=O)c2)n1`, the activation is 34.2% (active).
The same measure for `Cc1ccc(NC(=O)NC(C)c2c(-n3cccc3)sc(C)c2C)c(C)c1` (stereo not drawn): -1.09% (inactive); for `COc1ccc(C(=O)N2CCC(C(=O)Nc3ccc(C)cc3)CC2)cc1`: 1.17% (inactive); for `CCN(CC)S(=O)(=O)c1ccc2c(c1)N(CC(=O)NCC(C)c1ccccc1)C(=O)CO2` (stereo not drawn): 4.4% (inactive).
Regarding `CCOC(=O)c1c(C)[nH]c(C)c1S(=O)(=O)NCC(=O)NCc1cccc(C)c1`, the activation was 6.99% (inactive).
Next, `COc1ccc(-c2nc3ccc(C(=O)NCc4ccc(C)cc4)cc3nc2-c2ccc(OC)cc2)cc1`: -0.317% (inactive).
The same measure for `O=C(CCNS(=O)(=O)c1ccccc1)NCCSc1ccc(Br)cc1`: 11.3% (inactive); for `CCC(=O)NC(=S)Nc1ccc(NC(=O)c2ccco2)c(Cl)c1`: 42.4% (active); for `COc1ccc(C(CCNCc2ccccc2F)c2ccc(F)cc2)cc1` (stereo not drawn): 41.1% (active).
Next, `Cc1ccc(CNC(=O)CCNS(=O)(=O)c2ccc3c(c2)oc(=O)n3C)cc1`: 1.82% (inactive); `Cc1cc(C)c(-c2n[nH]c3c2C(c2ccccc2F)N(CCO)C3=O)c(O)c1` (stereo not drawn): -0.0969% (inactive).
On to `Cc1cccc(CN2CCC(CNC(=O)Nc3ccc(F)c(Cl)c3)CC2)c1`, for which the activation is 42.5% (active).
Next, `COc1ccc(-c2ccc(CNCCCN3CCOCC3)o2)cc1Cl`: 3.69% (inactive); `Cc1c2cnn(-c3ccccc3)c(=O)c2c(C)n1CCCC(=O)N1CCN(C)CC1`: 0.261% (inactive).
Next, `Cc1ccccc1OCc1ccc(-c2nc(C#N)c(N3CCCCC3)o2)o1`: 1.07% (inactive); `Cc1cccc(NC(=O)N2CCC(CN3CCc4ccccc4C3)CC2)c1C`: 6.8% (inactive); `COCCCNC(=O)c1ccc(NC(=O)c2nsc3ccccc23)cc1`: -0.261% (inactive).
Next, `Cc1ccccc1N/C(SCc1ccc(Cl)cc1)=C(/C#N)C(N)=O`: 3.17% (inactive).
`CCNC(=O)CC1C(=O)N(c2ccc(F)cc2)C(=O)N1Cc1ccc(C)cc1` (stereo not drawn): the activation is -1.09% (inactive).
The same measure for `O=C(CCS(=O)(=O)c1ccccc1)N(Cc1cccnc1)c1nc2c(F)cccc2s1`: 7.8% (inactive); for `Nc1nonc1-n1nnc(C(=O)N/N=C/c2ccc(Cl)cc2)c1-c1ccc2c(c1)OCO2`: 94.3% (active); for `O=C(O)CCCCCCCCc1cn(CN2C(=O)c3ccccc3C2=O)nn1`: 2.36% (inactive).
Next, `Cc1ccccc1CNC(=O)C1CCCN(S(=O)(=O)N(C)c2ccc(F)cc2)C1` (stereo not drawn): 2.76% (inactive).
